# Source: PubChem
# Compounds with a hit are over-represented: about 7.6% of the library has one in this group of screens.
# HCV NS3h FP = blocks HCV NS3 helicase binding to DNA; NS3h Cy5-dT15 DNA binding, fluorescence polarization; inhibition, % at 100 µM; 16,000 tested, 1.6% active; AID 687043;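 active = inhibition above the average over every tested compound plus 3 SD, cut at about 40% in these data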
# Cy5 interf NS3h = enhances or quenches Cy5 fluorescence in NS3h assay | fluorescence interference ratio at 100 µM | Cy5-dT15 DNA with NS3h, fluorescence interference; actives lie on both sides; signal over control mean, under 1 quenches | 16,000 tested, 6% active;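 active = compound fluorescence over control fluorescence at most 0.8, a quencher, or at least a set upper limit, an enhancer; inactive = ratio between 0.8 and the set upper limit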
# * = called active by the depositor.
SMILES,HCV NS3h FP,Cy5 interf NS3h
O=C(C[n+]1ccc(C(=O)NCc2ccccc2)cc1)c1ccc(-c2ccccc2)cc1,10,0.76*
COC(=O)C1=C(C)N=c2s/c(=C/c3cccs3)c(=O)n2C1c1ccc(OC)cc1 (configuration not stated),10,1
CCOC(=O)c1sc(NC(=O)c2ccc(Cl)cc2Cl)nc1C,9,0.64*
CCOc1ccc(NC(=O)c2cc(Cl)ccc2Cl)cc1,9,1.1
O=C(c1cc2nc(-c3cccs3)cc(C(F)(F)F)n2n1)N1CCc2ccccc2C1,13,0.96
Cc1ccccc1/C=N\N=C1\NC(=O)C(Cc2cccc([N+](=O)[O-])c2)S1 (configuration not stated),15,1.3*
O=C1S/C(=C/c2ccc(Cl)cc2Cl)C(=O)N1c1ccccc1,3,0.99
CCOc1cc(C=C2C(=O)NC(=S)NC2=O)cc(Br)c1OCCOc1ccccc1C,13,0.95
O=C(COC(=O)c1ccccc1[N+](=O)[O-])c1ccc(F)cc1,13,1
Cc1ccc(/C=C2\CCC/C(=C\c3ccc(C)o3)C2=O)o1,6,1
N/C(=N/OC(=O)c1cccc(F)c1)c1cccnc1,5,0.98
O=C1OC(c2ccccc2)=C/C1=C/c1ccc(-c2ccc([N+](=O)[O-])cc2)o1,12,0.8*
Cc1cc(C)cc(N2C(=O)NC(=O)/C(=C\c3ccccc3C)C2=O)c1,-11,1.1
Cc1ccccc1OCCOc1ccccc1/C=c1\sc2nc3ccccc3n2c1=O,14,1.1
COc1cccc(/C=N/n2c(C)nnc2C)c1O,3,1
Cn1ccnc1SCC(=O)c1ccc(Br)cc1,12,0.77*
COCCN1C(=O)/C(=C\c2ccc(-c3cccc([N+](=O)[O-])c3)o2)SC1=S,5,1.1
O=C(NCCOc1ccccc1F)c1ccc(Br)cc1,2,1
CN(C)c1cccc(C(=O)Nc2ccncc2)c1,1,1
O=S(=O)(Nc1ccc(O)cc1)c1ccc(F)cc1,1,1
CC(=O)N1C(=O)/C(=C2/SC(=Nc3ccc(Br)cc3)NC2=O)c2ccccc21,10,1.2*
O=C(CN1C(=O)/C(=C/c2cccc(Br)c2)SC1=S)Nc1cccc(C(=O)O)c1,39,0.76*
Cc1ccc(/C=C2N=C(/C=C/c3ccccc3)OC/2=O)s1,10,1.1
Cc1[nH]c2c(Cl)cccc2c(=O)c1CN(C)Cc1ccccc1,10,1.2
COc1cc(-c2c(C#N)c(N)n3c(nc4ccccc43)c2C#N)ccc1O,23,1.1
SMILES,HCV NS3h FP,Cy5 interf NS3h
CCOc1ccc(C(=O)Nc2ccc(-c3cc4ccccc4oc3=O)c(C)c2)cc1Cl,-2,0.96
Cc1ccc(S(=O)(=O)NCCOc2ccccc2)cc1[N+](=O)[O-],13,0.93
O=C(O)CCCc1nc2ccccc2s1,-5,1
Cc1ccc(Nc2nc(-c3ccc(-c4ccccc4)cc3)cs2)cc1,-6,0.98
COc1cc(-c2cc(C(F)(F)F)n3ncc(C(=O)Nc4cccc5ccccc45)c3n2)cc(OC)c1OC,-1,1.1
CCc1ccc(NC(=O)c2ccc(Cl)cc2Cl)cc1,21,1.1
O=C(O)CCC(=O)N1N=C(c2ccc(Br)cc2)CC1c1cccc([N+](=O)[O-])c1 (configuration not stated),-2,1
CCOc1ccc(-n2nc3ccc(NC(=O)c4ccc(Cl)cc4)cc3n2)cc1,15,0.64*
CN(C)CCCNC(=O)c1ccc([N+](=O)[O-])cc1,-1,1.1
CCOc1ccc(NC(=O)CN(c2ccc(Oc3ccccc3)cc2)S(C)(=O)=O)cc1,13,1
O=C1c2cc(S(=O)(=O)Nc3ccncc3)ccc2-c2ccc(S(=O)(=O)Nc3ccncc3)cc21,15,0.92
COc1ccc(CN2CCN(S(=O)(=O)c3ccc(C)cc3)CC2)cc1OCc1ccccc1,10,0.74*
COc1ccc(C(=O)c2ccc(N3CCN(C(=O)c4ccc(F)c(F)c4)CC3)c(F)c2)cc1Br,1,1
COc1ccc(N(Cc2ccc(C(=O)NCc3ccccc3OC)cc2)S(=O)(=O)c2ccccc2)cc1,20,0.69*
CCOC(=O)C1=C(C)N=c2s/c(=C\c3cc(OC)ccc3OC)c(=O)n2C1c1cccc(OC)c1 (configuration not stated),14,0.99
O=C1c2ccccc2C(=O)N1/N=C\c1c(O)ccc2ccccc12,9,0.62*
Cc1ccc(C(=O)/C=C(/N)C(F)(F)F)cc1,10,0.73*
Cc1cc(Nc2ccccc2)n(C(=O)c2ccc([N+](=O)[O-])cc2)n1,10,0.74*
O=C(Nc1cc(Cl)cc(Cl)c1)C(c1ccccc1)c1ccccc1,-7,1.1
COc1cc(/C=C2\SC(N)=NC2=O)c([N+](=O)[O-])cc1OC,-15,0.77*
O=C(O)C(Cc1ccccc1)N1C(=O)/C(=C/C(Cl)=C/c2ccc([N+](=O)[O-])cc2)SC1=S (configuration not stated),-2,0.78*
CCc1ccc(NC(=O)CSc2nnc(-c3ccco3)n2-c2ccccc2)cc1,-4,0.8*
COc1ccc(N(CC(=O)Nc2ccccc2Br)S(C)(=O)=O)c(OC)c1,7,0.98
O=C(Nc1c(C(=O)N2CCN(Cc3ccccc3)CC2)cnn1-c1ccccc1)c1cccc(F)c1,7,1.3*
Cc1cc(C)c(/C=N\O)c(C)c1/C=N\O,-1,0.69*
SMILES,HCV NS3h FP,Cy5 interf NS3h
COc1ccc(N(CC(=O)Nc2ccc(C)c(C)c2)S(C)(=O)=O)cc1Cl,16,0.91
COC(=O)c1ccccc1-c1ccc(/C=C2/C(=O)N(c3ccccc3)N=C2C)o1,16,1
O=C(Nc1ccccc1)C(=O)Nc1ccc(F)cc1,8,0.96
Cc1ccc(NC(=O)Cc2nnc(NC(=O)Nc3cccc(Cl)c3)s2)cc1,-5,1.1
CCc1ccc(OCC(=O)Nc2ccc(O)c(-c3nc4ccccc4s3)c2)cc1,-13,1.1
CC(NC(=O)c1cc2nc(-c3ccco3)cc(C(F)(F)F)n2n1)C1CC2CCC1C2 (configuration not stated),20,0.7*
COc1cc(Br)c(/C=c2/sc3nc4ccccc4n3c2=O)cc1OC,-24,0.9
COCCCNC(=O)C(=O)NCCc1ccc(OC)cc1,13,0.74*
O=C1Nc2c(S(=O)(=O)O)cc(S(=O)(=O)O)c3cccc1c23,7,1.1
COc1ccc(CCNc2cc(N3CCN(C)CC3)ccc2[N+](=O)[O-])cc1OC,46*,0.98
CC(C)c1ccc(NC(=O)CN(c2ccc(Cl)cc2)S(C)(=O)=O)cc1,20,0.98
Cc1ccc(C)c(Nc2nc3c(s2)CCCC3)c1,16,0.78*
CCc1ccc(/C=C2\C(=O)NN(c3ccccc3)C2=O)cc1,22,1
O=C(Nc1ccc(Cl)cc1Cl)c1ccccc1F,2,1.1
COCCCNC(=O)/C(=C\c1ccc(-c2ccc(Cl)cc2)o1)NC(=O)c1ccc(C)cc1,25,0.86
S=C(Nc1ccccc1)Nc1ccc(Cc2ccc(NC(=S)Nc3ccccc3)cc2)cc1,5,0.94
